TRb-SRC2 inh = TRbeta-SRC2 interaction inhibition | P10828 | TRbeta-SRC2 peptide binding, fluorescence polarization; receptor liganded with 1 µM T3 | Potency, µM (titrated, usually from 106 µM), for the others: at the top dose activity change, negative = inhibition, usual class: inhibitors | 280,000 compounds, 0.065% hits | AID 1469;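 also: potency is read from the fitted curve at half-maximal effect; plate controls were bound peptide for no effect and peptide without receptor for full effect; nearly all actives have a fitted effect of over 50% in size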
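Quantitative HTS by FP: 0.6 uM TRb LBD, 20 nM labeled SRC2 20-mer, 1 uM T3, 5% DMSO; 5 hr ambient incubation; % activity per concentration and potencies from concentration series.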
PNC inhibitor = perinucleolar compartment assembly inhibition | 140,000 compounds, 3.1% hits | PC3M PTB-GFP, PNC prevalence imaging, 16 h; active compounds read low | activity change (PNC), negative = inhibition, % at 10 µM | AID 2417;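 active = readout at or below -70, meaning at least 70% loss of cells showing the perinucleolar compartment, a nuclear body marking cancer cells; inconclusive = readout between -30 and a set limit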;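 also: plate controls were DMSO wells for no effect and camptothecin positive control wells for full effect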
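Read-out is percentage of cells bearing a perinucleolar compartment, from automated 20x imaging of fixed, Hoechst-stained PC3M PTB-GFP cells. Cells were seeded 4 h, then exposed 16 h to compound (23 nl of library stock) in duplicate plates.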
Tau fluor counter = counter-screen for tau fibril formation inhibitors; tau K18 P301L Alexa594 fluorescence, heparin fibrillization; Potency, µM (highest dose often 57.7 µM), without a hit: at the top dose activity change, negative = decrease; 280,000 compounds, 0.93% hits; AID 1463; also: potency is read from the fitted curve at half-maximal effect; nearly all actives have a fitted effect of over 55% in size
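Human K18 P301L tau (15 uM unlabeled plus 0.24 uM Alexa 594-labeled, final) in 100 mM sodium acetate pH 7 was mixed with compound and 20 uM heparin and incubated 6 hr at 37 C.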
Tau fibril ThT = tau fibrillization inhibition (ThT binding); AID 1460; 270,000 compounds, 2.1% hits; recombinant tau K18 P301L (four-repeat tau fragment), heparin-induced fibrillization, ThT fluorescence; Potency, µM (series often up to 57.4 µM), for the others: top-dose activity, negative = inhibition, actives largely listed as inhibitors; P10636; also: potency is read from the fitted curve at half-maximal effect; nearly all actives have a fitted effect of over 55% in size
Target sequence (P10636 561-689 P618L limits assumed): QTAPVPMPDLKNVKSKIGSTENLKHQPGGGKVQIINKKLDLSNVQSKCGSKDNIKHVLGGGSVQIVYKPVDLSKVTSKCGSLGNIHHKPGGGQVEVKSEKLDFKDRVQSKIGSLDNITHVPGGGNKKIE
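Aggregation was driven by heparin (20 uM final) acting on recombinant tau […] bearing P301L in 100 mM sodium acetate pH 7; fibrils were detected with Thioflavin T.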
TexasRed fluor = alters Texas Red total fluorescence, flagging assay interference | TRb/SRC2 Texas Red total fluorescence interference | Potency, µM (top dose mostly 106 µM), without a hit: top-dose fluorescence change, negative = quenching | 280,000 compounds, 0.29% hits | AID 1479; active = well fitted curve in either direction with a large enough effect; inconclusive = small, poorly fitted or top-dose-only effect; also: potency is read from the fitted curve at half-maximal effect
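Human TRb ligand-binding domain at 0.6 uM with 20 nM Texas Red SRC2 peptide in Tris buffer containing 1 uM T3 and 5% DMSO, incubated with compound 5 h at ambient temperature. Total fluorescence (555/632 nm) calculated as parallel + 2 × perpendicular.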
Tau FP inhib = inhibitors of human tau fibril formation; 280,000 compounds, 0.39% hits; AID 1468; Potency, µM (highest dose often 57.7 µM), inactives show top-dose activity, negative = inhibition, most hits filed as inhibitors; K18 P301L tau heparin fibrillization, Alexa594 FP, 6 h; also: potency is read from the fitted curve at half-maximal effect; nearly all actives have a fitted effect of over 55% in size
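Steps: dispense K18 P301L tau (15 uM plus 0.24 uM Alexa 594 tracer, final) in pH 7 sodium acetate; add compound; add heparin (20 uM final); incubate 6 hr, 37 C; add ThT (30 uM final); after 1 hr ambient, read FP.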
* hit, by the source's call; ? = inconclusive; . = no result shown; [ ] = remark or other dose. Most compounds without a hit are left out; they make up all but 4.6% or so of the library. Unless noted, calls follow the shape of the dose curve; as a rule, active = well fitted curve in the direction sought with a large enough effect; inconclusive = small, poorly fitted or top-dose-only effect, or another doubt; inactive = no such curve, though single readings can be large; an effect the other way counts as inactive or inconclusive. Unless noted, % is scaled to controls: 0 for no effect and ±100 for the full control effect.

SMILES | TRb-SRC2 inh | PNC inhibitor | Tau fluor counter | Tau fibril ThT | TexasRed fluor | Tau FP inhib
CCCCc1c(C)nc(N)[nH]c1=O | -1% | 10 | -8% | -13% | 1% | 5%
Cc1ccccc1C(=O)Nc1cccc(NC(=O)c2ccc(C(C)(C)C)cc2)c1 | -24%[53 µM] | . | -6% | 2% | 0.16µM*[quencher] | -20%
CCOC(=O)c1c(N)sc(-c2ccccc2)c1C | -10% | -19 | ? | 25µM* | -6% | 6%
C=CC(C1=CC(=O)C=CC1=O)c1ccccc1 (stereo not given) | 5% | . | ? | ? | -2% | -14%
O=C1NC2=C(CCc3ccccc32)C(c2ccccc2)N1 (stereo not given) | -1% | -113* | -13% | ? | -1% | 3%
O=c1c(-c2cc(O)c(O)c(O)c2)coc2cc(O)c(O)c(O)c12 | 14% | . | ? | 3.5µM* | -9% | 7.1µM*
COc1cccc(-n2nnc(-c3nc(-c4cccs4)no3)c2N)c1 | -1% | . | -3% | 5% | -2% | -6%
Cc1ccc(S(=O)(=O)ON2C(=O)c3ccccc3C2=O)c(C)c1 | 5% | ? | -21% | 18µM* | -4% | ?
O=C1NC(=S)S/C1=C\c1coc2ccc(O)cc2c1=O | 19% | . | -26% | 1.1µM* | -25% | -2%
COc1ccc(/C=C/C(=O)c2cc(O)ccc2O)cc1 | 7% | . | 14µM*[quencher] | 14µM* | -5% | ?
COc1ccccc1C(=O)Nc1ccc2nc(SCC(=O)N(C)C)sc2c1 | 4% | -114* | -11% | -17% | 0% | -5%
CCCc1ccc(O)c(N=Cc2cc(Br)cc(OCC)c2O)c1 | -3% | . | -23% | 14µM* | 0% | -11%
CCOC(=O)N1CCC(Nc2c(Nc3ccc(F)cc3)c(=O)c2=O)CC1 | 0% | 3 | -20% | -9% | 1% | ?
O=C(CCNS(=O)(=O)c1ccc2c(c1)CCC(=O)N2)Nc1ccc2c(c1)OCCO2 | 5% | 10 | -16% | -18% | -1% | -9%
O=C1NC(c2ccccc2)=CC(c2ccccc2)N1 (stereo not given) | -8% | . | 4% | 4% | -2% | 6%
Cc1c(NC(=O)/C(C#N)=C/c2ccccc2)c(=O)n(-c2ccccc2)n1C | 0% | . | -3% | -9% | -2% | -7%
Cc1cc(NC(=O)N2CC=C(c3c[nH]c4ccccc34)CC2)ccc1Br | -5% | . | 13µM*[quencher] | 7.9µM* | -2% | -10%
COc1ccc(C(CCN2CCOCC2)c2c(O)cc(OC)cc2OC)cc1 (stereo not given) | 8% | . | 6% | 6% | -3% | -1%
COc1ccc(NS(=O)(=O)c2cc(NC(=O)c3ccc(F)cc3)ccc2OC)cc1 | 0%[53 µM] | -1 | 12% | 12% | -1%[53 µM] | 3%
CC1=NN(c2ccc(C(=O)OC(C)C)cc2)C(=O)/C1=C\C=C\c1ccco1 | 7% | 366 | -6% | 3% | 0% | -4%
CCOC(=O)CNC(=O)CCNS(=O)(=O)c1ccc2c(c1)c(=O)n(C)c(=O)n2C | -5% | 14 | -4% | -4% | -1% | ?
Cc1cccc(N2C(S)=C(C#N)C(=O)NC23CCCCC3)c1 | 2% | 3 | -25% | 32µM* | -2% | ?
O=C(CC1Nc2ccccc2NC1=O)NCc1cccnc1 (stereo not given) | -1% | -14 | -6% | -16% | -2% | -4%
Cc1ccc(C)c(S(=O)(=O)Nc2cc(SCC(=O)O)c(O)c3ccccc23)c1 | ? | -5 | ? | 3.5µM* | -22% | 7.9µM*
O=C(Nc1nc2ccc(SC(F)F)cc2s1)c1ccc(NS(=O)(=O)c2ccc(F)c(F)c2)cc1 | 14% | -14 | ? | ? | -2% | 13µM*
O=C(c1cccnc1)c1cccnc1 | 4% | -124* | 1% | 7% | -3% | 5%
